System: RXRa DBDmut IVT, anti-RXR (DBD mutation: RXRa K156A/R161A, NR concentration 90 nM)
Assay: PBM binding z-score (relative to random genomic background probes); higher = stronger binding; sequences stand for … in GC…GCGATTGACAGCGTAGAATGAAGG
Outline: (§1)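 Ligand-free nuclear receptor dimers were bound for 1 h to custom Agilent 4×180K protein-binding microarrays. Detection used antibodies against each partner (one per run). Binding z-scores rest on regression-normalized fluorescence, with random background probes as the reference.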

Row | Sequence | PBM binding z-score
1 | TCAGACAGGTGAAGGTAACTCAAGTACGCAGTCG | 1.54
2 | TCGAGTAGGTTAGTCGGGGCAGTCAGCCAACATA | 0.125
3 | ACTCGGAGGACAAAGGCCAGAGCTACGCCAGTGA | 0.472
4 | CCTGCTAGGTCAATGGGCAGCTAAAGCAGCTCGC | 0.674
5 | TGAACGAGGTTATAAGATCAGGGAACGTTGCAAA | 0.444
6 | ACTAGCAGGCCAAGTTTGAGTCACTCAAACAAAG | -0.27
7 | ATCTCTAGGTAACCAGGTTCAGTGAATGCCGAAC | 0.664
8 | AGAGTGAGGTTATTAAGATCAGGGAATTGCGGTC | 1.56
9 | CCTAGCAGGGCAGGGTCACTCAAGCATTTCGCTT | 0.33
10 | TTACCAAGGTGAAAGGTAGTTGATGCACGCCTTG | 0.0303
11 | CCTGCTAGGTTATGGTCAGCTAATCTACAGTATG | 0.299
12 | ACCGAAAGGTCGTGAGGTGAGTATACAGAAAGGC | 1.74
13 | ACAGACAGGTGGTGAAGGTAACTCAGGCTATCAT | -0.443
14 | ACTAGTTGGTCAGCTGAGGTCACCCACAATTCGG | 1.19
15 | GGTTGTAGATCAAGGTTAAGAAAGACTAAGCTAA | 0.0764
16 | GTACCAAGGGGAATAGGTCGTTGATGAGTAGGCG | -0.365
17 | CCTTACGGGTCACTCCAGCTTATAGCATCGGAGT | 1.69

System: RXRa homodimer (NR concentration 180 nM)
Assay: as above
Outline: as §1

Row | Sequence | PBM binding z-score
18 | TATACAGGGTCAAAGGCCAGGGTACGAATGTCGA | 7.42
19 | TCTAGGAGGCCAGAGGGTCACTCAAGAGGTACGG | 2.66
20 | TCATATAGGTATACAGGTGAAAGTCCGTAAGTTA | 1.14
21 | TTACCTAGGTGAGCTGAGGTCGTTGATCCAACTC | 1.01
22 | CGTCCAAGGTCAGCAGGGCAGTGAAAGCGACGTG | 3.74
23 | ACTATTAGTTGAGACGAGGGGAACCGATAGGTTG | 0.177
24 | ATCTCTTGGTAAAGTTCAGTGAAAGATCGATAGA | 1.04
25 | CCTAGCAGGCCAGGGTCACTCATGCATTTCGCTT | 2.96
26 | ATCGAAAGGCCGAGGTGAGTATAGAGAAAGGGAA | 0.294
27 | TCATATAGGAAAACAGGTGAAAGTCCGTAAGTTA | 1.17
28 | TAATATAGGTAAAGGTGAAAGTCGAACGATATGA | 2.32
29 | CCTATTAGTTGACCATAAGGGCAACCGAAGCTCG | 1.02
30 | CGTACTAGGTCAAGGACAGTGAATCTCCGCACGC | 2.53
31 | GCTATTAGTTGAAAGGGCAGCCGAATGATTCTCG | 0.636
32 | GCTAGCAGGCCAATTGGGTCACTCAATGACGGGC | 0.841
33 | CAGCCTATGTCAGGGCCAGTATAGGAGGAACGTT | -0.248
34 | TGAATGAGGATATAAGATCAGGGAACGTTGCAAA | 0.189
35 | ACTAGCTGGCCAAGTTTGGGTCACTCAAACAAAG | 0.323
36 | TCATATAGGTAAACAGGTGAAAGACCGTAAGTTA | 1.17
37 | CGAACGAGGGCATGAATTGATAGCAAATGCCGAT | 0.708

Row | Sequence | PBM binding z-score
38 | AGAACGAGGGCAATGAGTTGATAGAACGGGTGGC | 0.744
39 | AGTCAAAGTTCATCTAGGTAACGTAAGATATGCT | 4.97
40 | TCAGACAGGTGAAGGTAACTCAAGTACGCAGTCG | 1.13
41 | TCGAGTAGGTTAGTCGGGGCAGTCAGCCAACATA | -0.226
42 | ACTCGGAGGACAAAGGCCAGAGCTACGCCAGTGA | -0.212
43 | CCTGCTAGGTCAATGGGCAGCTAAAGCAGCTCGC | 1.35
44 | TGAACGAGGTTATAAGATCAGGGAACGTTGCAAA | 2.02
45 | ACTAGCAGGCCAAGTTTGAGTCACTCAAACAAAG | -0.333
46 | ATCTCTAGGTAACCAGGTTCAGTGAATGCCGAAC | 0.776
47 | AGAGTGAGGTTATTAAGATCAGGGAATTGCGGTC | 1.82
48 | CCTAGCAGGGCAGGGTCACTCAAGCATTTCGCTT | 4.08
49 | TTACCAAGGTGAAAGGTAGTTGATGCACGCCTTG | 1.67
50 | CCTGCTAGGTTATGGTCAGCTAATCTACAGTATG | 0.0468
51 | ACCGAAAGGTCGTGAGGTGAGTATACAGAAAGGC | 5.25
52 | ACAGACAGGTGGTGAAGGTAACTCAGGCTATCAT | 0.0945
53 | ACTAGTTGGTCAGCTGAGGTCACCCACAATTCGG | 3.69
54 | GGTTGTAGATCAAGGTTAAGAAAGACTAAGCTAA | 0.901
55 | GTACCAAGGGGAATAGGTCGTTGATGAGTAGGCG | 0.651
56 | CCTTACGGGTCACTCCAGCTTATAGCATCGGAGT | 3.9

Reference: the supplement of paper PMC6555819
